Measurements taken from PubChem BioAssay (NCI).
About 79,000 compounds went through this panel and 15% of them were active in at least one assay; those are over-represented in the sample as a whole. Activity calls are given as the source filed them. No stated cut-off is given here; in the data, active means growth inhibition above about 70%; inactive means the rest.

Legend:
[1] = NCI Yeast Anticancer Drug Screen. Data for the rad50 strain (AID 155);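 further: 0% = growth of vehicle-only cultures of the same strain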; conditions: S. cerevisiae rad50 strain growth inhibition; at 50.0 µM; stronger effect = higher value
Method in brief: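 Growth of the mutant yeast was measured after compound exposure and referenced to vehicle-treated cultures.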

[2] = NCI Yeast Anticancer Drug Screen. Data for the mec2-1 strain (AID 157); conditions: S. cerevisiae mec2-1 strain, at 50.0 µM, stronger effect = higher value
Method in brief: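 Strain: mec2-1 (DNA repair/cell cycle alteration). Compound exposure, then growth measured; inhibition expressed relative to vehicle.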

[3] = NCI Yeast Anticancer Drug Screen. Data for the sgs1 mgt1 strain (AID 161);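 further: 0% = growth of cultures given vehicle only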; conditions: S. cerevisiae sgs1 mgt1 strain, at 50.0 µM, stronger effect = higher value
Method in brief: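 Test agents were incubated with a DNA-repair-mutant yeast strain. Growth was then read and compared against vehicle-treated controls.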

[4] = NCI Yeast Anticancer Drug Screen. Data for the cln2 rad14 strain (AID 165);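 further: 0% = growth equal to vehicle treated cultures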; conditions: S. cerevisiae cln2 rad14 strain, at 50.0 µM, stronger effect = higher value
Method in brief: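 Compounds are applied to the cln2 rad14 yeast strain, and growth is then compared with that of vehicle-treated cultures to give inhibition.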

[5] = NCI Yeast Anticancer Drug Screen. Data for the bub3 strain (AID 167); conditions: S. cerevisiae bub3 mutant strain, at 50.0 µM, stronger effect = higher value
Method in brief: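 Whole-cell yeast assay. The mutant strain was incubated with compounds, and growth inhibition was determined by comparison with vehicle-treated cells.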

[6] = NCI Yeast Anticancer Drug Screen. Data for the mlh1 rad18 strain (AID 175); conditions: S. cerevisiae mlh1 rad18 strain growth inhibition; at 50.0 µM; stronger effect = higher value
Method in brief: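 Read-out is yeast growth inhibition, calculated against vehicle-only controls. The compound was applied to a strain engineered with DNA damage repair alterations.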

Measured: growth inhibition

[C-]#[O+].[C-]#[O+].[C-]#[O+].[C-]#[O+].[Mo].c1ccc([As](CC[As](c2ccccc2)c2ccccc2)c2ccccc2)cc1
inactive: [1] 3.4% | [2] -0.4% | [3] -5.8% | [4] -5.7% | [5] 1.15% | [6] 6.6%

Cc1ccc(N=C2OP(=O)(Nc3ccc(C)cc3)Oc3ccccc32)cc1 (stereo unspecified)
inactive: [1] -11.3% | [2] -44.8% | [3] -23.6% | [4] 0.3% | [5] -6% | [6] -19.9%

O=S(=O)(O)C(Br)(Br)Br
inactive: [1] 29.4% | [2] 5.3% | [3] 23.6% | [4] -26.9% | [5] 7.25% | [6] 28.2%

CN(C)[C@@H]1C(=O)C(C(N)=O)=C(O)[C@]2(O)C(=O)C3C(=O)c4c(O)ccc(Cl)c4[C@](C)(O)[C@H]3C[C@@H]12 (stereo partly specified)
inactive: [1] -6.15% | [2] 7.5% | [3] 22.8% | [4] -2.35% | [5] 3.15% | [6] -2.9%

COc1cc(C(O)CN)cc(OC)c1OC (stereo unspecified)
inactive: [1] -12.9% | [2] 2.2% | [3] -6.55% | [4] -7.35% | [5] -3.35% | [6] -6.8%

O=C(CF)Nc1ccc([N+](=O)[O-])cc1
inactive: [1] -12.4% | [2] -7.25% | [3] -6.25% | [4] -15.7% | [5] 0.2% | [6] 9.1%

CCOP12(OCC)NC(=O)OC1(C(F)(F)F)c1ccccc1O2 (stereo unspecified)
inactive: [1] -19.4% | [2] 3.9% | [3] -38% | [4] -7% | [5] -26.4% | [6] -36.4%

Cc1ccc2c(c1)Cc1ccccc1-2
inactive: [1] 22.9% | [2] -17.2% | [3] 16.9% | [4] 23.7% | [5] 10.2% | [6] 34.9%

O=NNc1ccc(C(F)(F)F)cn1
inactive: [1] -7.95% | [2] -6.95% | [3] -17.9% | [4] -5.75% | [5] -17.4% | [6] -15.2%

CC(C)(C)c1ccc2c(cc[n+]3ccccc23)c1
inactive: [1] -9.05% | [2] -6.85% | [3] 2.05% | [4] 4.05% | [5] 2.35% | [6] -11.9%

CC1(C(=O)O)OC1c1ccccc1 (stereo unspecified)
inactive: [1] 4.2% | [2] 1.2% | [3] 6.85% | [4] -11.7% | [5] 10.2% | [6] -7.7%

COc1ccc2c(c1)[C@@]13CCCC[C@H]1[C@@H](C2)N(C)CC3=O
inactive: [1] 41.5% | [2] 26.9% | [3] -14.3% | [4] 9.65% | [5] 3% | [6] -48%

CC(Cc1ccc2c(c1)OCO2)NCC(O)c1ccc(O)c(O)c1 (stereo unspecified)
inactive: [1] 14.6% | [2] -20.2% | [3] 18.2% | [4] 5% | [5] 32.2% | [6] 26.6%

COC12CC3(C)C(C4=CC(=O)OC4)CCC3(O)C3CCC4=CC(=O)CCC4(CO1)C32 (stereo unspecified)
inactive: [1] -1.85% | [2] -10.2% | [3] -11.4% | [4] 15.8% | [5] -16.9% | [6] 6.6%

COC1C(OC(=O)/C=C/C=C/C=C/C=C\C(=O)O)CCC2(CO2)C1C1(C)OC1CC=C(C)C (stereo unspecified)
inactive: [1] 9.95% | [2] -1% | [3] -19.3% | [4] 0.95% | [5] -8.7% | [6] 24.1%

O=[N+]([O-])c1ccc(SC2CCCCCCC2Br)c([N+](=O)[O-])c1 (stereo unspecified)
inactive: [1] -16.9% | [2] -13.5% | [3] -0.5% | [4] -33.6% | [5] 8.95% | [6] -18.4%

COc1ccc(NC2=C(C)C(=O)C3=C(C2=O)[C@H](COC(N)=O)[C@]2(OC)[C@@H]4N[C@@H]4CN32)cc1
inactive: [5] 69.4%
active: [1] 81.7% | [2] 79.7% | [3] 74.8% | [4] 71.6% | [6] 73.7%

CC1=CC(=Nc2ccc(N(CCCl)CCCl)cc2)C=CC1=O
inactive: [1] -6.1% | [2] 33.2% | [3] -28.4% | [4] 14.2% | [5] -7.9% | [6] 5.35%

O=[N+]([O-])c1ccc(P2(=O)Nc3ccccc3N2)cc1
inactive: [1] -21.9% | [2] -12.7% | [3] -8.6% | [4] -46.8% | [5] 0.25% | [6] -11.6%

CN(/N=C/c1ccnc2ccccc12)c1c([N+](=O)[O-])cc([N+](=O)[O-])cc1[N+](=O)[O-]
inactive: [1] -0.25% | [2] -4.65% | [3] -18.8% | [4] 18.9% | [5] -10% | [6] -8.4%

O=C1NC(=S)NC(=O)C1=Cc1ccc2ccccc2n1
inactive: [1] -7.9% | [2] -0.6% | [3] 1.55% | [4] 8.4% | [5] -6.35% | [6] -16.4%

FC(F)(F)c1ccc2c(c1)N(CCCl)c1ccccc1S2
inactive: [1] 4.3% | [2] -8.05% | [3] -2.4% | [4] -79.2% | [5] 1.5% | [6] -4.6%

C=C(C)CNC1=C(C)C(=O)C2=C(C1=O)[C@H](COC(N)=O)[C@]1(OC)[C@@H]3N[C@@H]3CN21
inactive: [1] 5.15% | [2] -9.35% | [3] 13.3% | [4] 23.9% | [5] 19.4%
active: [6] 74.7%

NC1CC=C(COC(=O)C(O)(c2ccccc2)C2CC2)CC1 (stereo unspecified)
inactive: [1] -12.9% | [2] -14.7% | [3] -23.6% | [4] 3.65% | [5] -7.4% | [6] -31.4%

O=P(Nc1ccc2ccccc2c1)(Nc1ccc2ccccc2c1)N(CCCl)CCCl
inactive: [1] -4.3% | [2] -3.5% | [3] 4.7% | [4] 4.2% | [5] -12.3% | [6] -12.8%

C[C@@]12CC/C(=N\OCC(=O)O)C=C1CC[C@H]1C2CC[C@]2(C)C1CC[C@H]2O (stereo partly specified)
inactive: [1] -9.4% | [2] -2.55% | [3] -14.6% | [4] -15.8% | [5] 2.75% | [6] -14.7%

[N-]=[N+]=C1C(=O)NN=C1c1ccccc1
inactive: [1] -9.6% | [2] -21.9% | [3] -25.4% | [4] 0.5% | [5] -17.2% | [6] 12.8%

CN(CCC(=O)O)C1=Nc2ccc(Cl)cc2C(c2ccccc2)=[N+]([O-])C1
inactive: [1] 1.75% | [2] 6.15% | [3] -14.2% | [4] -1.4% | [5] 16.2% | [6] 6.85%

ClCCN(CCCl)c1ccc(CCCCN2CCCCC2)cc1
inactive: [1] 20.2% | [2] 23.2% | [3] 21.2% | [4] 14.2% | [5] 19.2% | [6] 47%

C=CC(=O)OC(C)C
inactive: [1] 21.6% | [2] 11.2% | [3] 2.35% | [4] -1.7% | [5] 33.8% | [6] 15.8%

Nc1cccc2ccccc12
inactive: [1] 17.1% | [2] -9.95% | [3] 6.65% | [4] -28.9% | [5] 19.2% | [6] 4.4%

CCOP(=O)(OCC)C(N)Cc1c[nH]c2ccccc12 (stereo unspecified)
inactive: [1] 13.9% | [2] -5.85% | [3] -16.8% | [4] 16.4% | [5] 11.6% | [6] 4.9%

C=CCN1CN(c2ccccc2)C2(CCN(CCCC3(c4ccc(F)cc4)OCCO3)CC2)C1=O
inactive: [1] -18.1% | [2] -7.55% | [3] 1.4% | [4] 0.4% | [5] 0.7% | [6] -13.8%

CCCCOP(=S)(OCCCC)Oc1ccc(Cl)cc1Cl
inactive: [1] -4.95% | [2] -41.4% | [3] -0.55% | [4] -0.25% | [5] 17.5% | [6] -1.95%

COc1cc2c(cc1OC)CC[N+](C)=C2
inactive: [1] 5.65% | [2] -6.5% | [3] 13.8% | [4] -2.45% | [5] -2.4% | [6] 2.65%

C[CH2][Pb]([Br])([CH2]C)[CH2]C
inactive: [1] -17.7% | [2] -1.4% | [3] -5.85% | [4] -14.1% | [5] -4.15% | [6] -1.45%

Cc1cccc(CCF)c1
inactive: [1] -8.4% | [2] 8.5% | [3] 1.25% | [4] -3.8% | [5] -0.15% | [6] -4.75%

N=C(N)n1cc(/C=N/N=C(N)N)cn1
inactive: [1] -4.4% | [2] -4.35% | [3] -0.15% | [4] 0.1% | [5] -8.3% | [6] 5.8%

CN(C)P(=O)(CC(O)c1ccccc1)N(C)C (stereo unspecified)
inactive: [1] 18.6% | [2] -2.05% | [3] -14.5% | [4] -8.05% | [5] 8.5% | [6] 10.9%

N.N.N.N.N.[Co+3].[I-].[N-]=[N+]=[N-]
inactive: [1] -0.25% | [2] 32.8% | [3] -25.4% | [4] 20.4% | [5] -6.05% | [6] -9.05%

CC(C)(C(=O)c1ccccc1)N1CC1
inactive: [1] -0.65% | [2] 2.8% | [3] -4.75% | [4] -10.6% | [5] -23.6% | [6] -8.25%
